Results: PubChem BioAssay (NCATS)
Inconclusive results are not listed. Active and inactive are the calls of the source. Unless noted, the call rests on the fitted dose curve.

Assays:
[1] = target: Lysosomal acid glucosylceramidase (Homo sapiens) (UniProt P04062); experiment: Glucocerebrosidase-p2 (AID 348; in the data active means potency below about 10 µM; further: potency means the concentration at half of the fitted maximal effect); details: purified GBA, blue fluorogenic substrate, 40 min
How it was run: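 Normal human glucocerebrosidase (0.2 nM) with blue fluorogenic substrate (80 uM final) in citrate/phosphate pH 5.9 with 10mM sodium taurocholate, 0.01% tween-20; 40 min RT, NaOH/glycine stop; fluorescence Ex 365/Em 440; AC50 from a titration from 0.6 nM upwards.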

[2] = AP1 Signaling Pathway (AID 357; active means well fitted curve in either direction with a large enough effect, not every such curve was filed as active;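 further: ME-180 reporter cells stimulated with EGF at its EC50 level; on the % scale 0 is the no-effect control and ±100 the full control effect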); details: ME-180 AP-1-bla reporter, EGF-induced, beta-lactamase ratio, 5 h; at 7.69 µM (top of the series) unless noted
How it was run: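 Cells are seeded overnight, exposed to compound titrations and an EC50 level of EGF for 5 hours at 37 °C, then loaded with CCF4 dye for 2.5 hours. Beta-lactamase activity under the AP-1 element is read as a blue/green ratio.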

[3] = target: Cytochrome P450 1A2 (Homo sapiens) (UniProt P05177); experiment: p450-cyp1a2 (AID 410); details: recombinant CYP1A2, luciferin-ME demethylation, luminescence; series mostly up to 57 µM; further: potency means the concentration at half of the fitted maximal effect;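 on activity change, negative = inhibition: -100% = full effect of reference inhibitor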
Cytochrome P450 1A2 (Homo sapiens), sequence (P05177 whole entry, looked up): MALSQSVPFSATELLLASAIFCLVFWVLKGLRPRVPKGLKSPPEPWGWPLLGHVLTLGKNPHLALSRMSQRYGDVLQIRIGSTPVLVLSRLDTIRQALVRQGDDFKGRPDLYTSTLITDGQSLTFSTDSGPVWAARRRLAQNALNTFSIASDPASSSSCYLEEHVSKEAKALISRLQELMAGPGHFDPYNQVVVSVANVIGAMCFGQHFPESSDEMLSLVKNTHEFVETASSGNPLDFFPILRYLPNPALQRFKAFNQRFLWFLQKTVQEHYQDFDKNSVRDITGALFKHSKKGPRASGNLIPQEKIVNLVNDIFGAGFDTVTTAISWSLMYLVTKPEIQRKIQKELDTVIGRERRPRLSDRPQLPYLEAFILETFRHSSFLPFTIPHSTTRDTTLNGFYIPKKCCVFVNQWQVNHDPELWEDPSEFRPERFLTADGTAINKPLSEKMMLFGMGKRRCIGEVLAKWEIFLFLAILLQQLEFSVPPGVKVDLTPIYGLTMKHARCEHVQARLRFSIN
How it was run: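 O-Demethylation of luciferin 6' methyl ether by human CYP1A2 is monitored as luciferase luminescence. Substrate sits at Km (100uM); enzyme is 20nM. Values are scaled to 57 uM furafylline as maximal inhibition.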

[4] = Stat Signaling Pathway (AID 446; active means well fitted curve in either direction with a large enough effect, not every such curve was filed as active;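 further: ME-180 cervical cancer cells given 40 pM IL-6 alongside compound; SIE-controlled beta-lactamase reporter measured as 460/530 nm FRET emission ratio; on the % scale 0 is the no-effect control and ±100 the full control effect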); details: ME-180 SIE beta-lactamase reporter, IL-6 stimulated, 5 h; at 7.69 µM (top of the series) unless noted
How it was run: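 Emission at 460 and 530 nm (excitation 405 nm) reports SIE-controlled beta-lactamase in ME-180 cells. Cells received compound with 40 pM IL-6 for 5 hrs at 37 C; data scaled between 300 pM IL-6 and 125 nM JAK-inhibitor controls.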

[5] = target: Glucocorticoid receptor (Homo sapiens) (UniProt P04150); experiment: GR-EFC Redistribution (AID 451); details: CHO-K1 GR-EFC translocation, beta-gal luminescence, 2 h; further: potency means the concentration at half of the fitted maximal effect
Glucocorticoid receptor (Homo sapiens), sequence (P04150 whole entry, looked up, the tested form may be a part): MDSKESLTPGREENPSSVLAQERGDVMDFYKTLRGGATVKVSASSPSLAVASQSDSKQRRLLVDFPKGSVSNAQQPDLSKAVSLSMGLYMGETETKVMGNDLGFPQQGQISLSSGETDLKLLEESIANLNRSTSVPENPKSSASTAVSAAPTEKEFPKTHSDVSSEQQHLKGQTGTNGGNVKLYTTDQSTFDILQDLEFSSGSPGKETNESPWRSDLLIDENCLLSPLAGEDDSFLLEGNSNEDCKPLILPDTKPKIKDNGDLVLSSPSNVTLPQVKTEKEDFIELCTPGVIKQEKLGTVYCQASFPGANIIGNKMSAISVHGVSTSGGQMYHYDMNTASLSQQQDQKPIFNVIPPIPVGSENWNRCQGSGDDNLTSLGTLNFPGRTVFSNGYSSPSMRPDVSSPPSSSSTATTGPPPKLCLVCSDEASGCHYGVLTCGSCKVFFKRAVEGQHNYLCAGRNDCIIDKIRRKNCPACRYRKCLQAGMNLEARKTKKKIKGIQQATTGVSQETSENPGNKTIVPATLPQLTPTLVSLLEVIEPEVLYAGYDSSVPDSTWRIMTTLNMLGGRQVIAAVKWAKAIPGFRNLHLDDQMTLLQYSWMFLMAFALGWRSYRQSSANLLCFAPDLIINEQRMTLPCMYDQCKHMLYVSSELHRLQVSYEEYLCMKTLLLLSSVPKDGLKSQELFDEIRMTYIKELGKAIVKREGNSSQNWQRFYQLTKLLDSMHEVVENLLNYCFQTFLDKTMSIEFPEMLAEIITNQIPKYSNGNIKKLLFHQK
How it was run: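 Translocation of GR-ED fusion to nuclear EA restores b-gal, read by luminescence after 1 h room-temperature detection. Engineered CHO-K1 biosensor cells, 1,000/well, exposed 2 h at 37 C to titrations up to 46 uM final.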

[6] = target: Mitogen-activated protein kinase 10 (Mus musculus) (UniProt Q61831); experiment: JNK3 AlphaScreen Assay (AID 530; active means well fitted curve in either direction with a large enough effect, not every such curve was filed as active;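 further: kinase came from lysate of stimulated human HepG2 cells; signal reports phosphorylation of biotinylated GST-cJun 1-79 at Ser73 with 10 µM ATP; on the % scale 0 is the no-effect control and ±100 the full control effect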); details: JNK3 lysate, c-Jun phosphorylation; series mostly up to 57.1 µM
How it was run: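 qHTS titrations with 15 min compound pre-incubation before adding ATP (10 uM final). Read-out: AlphaScreen of Ser73-phosphorylated biotin-GST-cJun using HepG2 lysate JNK3 activated by IL-1β and TNFα.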

[7] = target: 3',5'-cyclic-AMP phosphodiesterase 4B (Homo sapiens) (UniProt Q07343); experiment: qHTS Assay for Inhibitors of PDE-IV (AID 607; active means well fitted activation curve with a large enough effect in the main read-out, with a control signal flat, not every such curve was filed as active; further: potency means the concentration at half of the fitted maximal effect); details: HEK293 ACTOne CNG channel cells, membrane potential fluorescence; series mostly up to 22.9 µM
3',5'-cyclic-AMP phosphodiesterase 4B (Homo sapiens), sequence (Q07343 whole entry, looked up): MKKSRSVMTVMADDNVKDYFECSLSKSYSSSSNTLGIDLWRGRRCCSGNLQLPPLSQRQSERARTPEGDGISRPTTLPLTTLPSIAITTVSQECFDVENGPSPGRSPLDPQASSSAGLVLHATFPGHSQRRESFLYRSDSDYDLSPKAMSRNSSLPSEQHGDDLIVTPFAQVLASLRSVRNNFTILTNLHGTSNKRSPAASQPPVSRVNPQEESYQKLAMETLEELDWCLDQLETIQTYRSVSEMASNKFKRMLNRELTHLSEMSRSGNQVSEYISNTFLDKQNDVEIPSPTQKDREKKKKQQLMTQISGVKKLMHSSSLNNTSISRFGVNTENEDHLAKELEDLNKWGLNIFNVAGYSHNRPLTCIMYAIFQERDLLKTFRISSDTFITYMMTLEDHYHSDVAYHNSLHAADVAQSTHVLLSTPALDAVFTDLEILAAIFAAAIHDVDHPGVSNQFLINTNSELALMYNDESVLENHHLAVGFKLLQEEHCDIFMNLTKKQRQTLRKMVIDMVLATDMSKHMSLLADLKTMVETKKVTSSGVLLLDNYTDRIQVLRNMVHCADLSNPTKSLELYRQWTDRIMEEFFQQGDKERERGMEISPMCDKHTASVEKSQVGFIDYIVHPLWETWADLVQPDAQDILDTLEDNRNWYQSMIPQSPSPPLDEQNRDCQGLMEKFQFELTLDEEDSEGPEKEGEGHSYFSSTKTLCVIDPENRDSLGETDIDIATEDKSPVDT
How it was run: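 The readout is membrane depolarisation from a cAMP-sensing CNG channel, detected with a potential dye at ex 535/em 590. Cells were HEK293-derived (endogenous PDE-IV) at 1000 cells/well, titrated up to 22.9 uM final.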

[8] = target: Cytochrome P450 3A4 (Homo sapiens) (UniProt P08684); experiment: qHTS Assay for Activators of Cytochrome P450 3A4 (AID 885; active means well fitted curve in the direction sought with a large enough effect; an effect the other way counts as inactive or inconclusive; further: nearly all actives have a fitted effect of over 65% in size); details: recombinant CYP3A4, Luciferin-PPXE luminescence, 60 min; series mostly up to 57.1 µM
Cytochrome P450 3A4 (Homo sapiens), sequence (P08684 whole entry, looked up): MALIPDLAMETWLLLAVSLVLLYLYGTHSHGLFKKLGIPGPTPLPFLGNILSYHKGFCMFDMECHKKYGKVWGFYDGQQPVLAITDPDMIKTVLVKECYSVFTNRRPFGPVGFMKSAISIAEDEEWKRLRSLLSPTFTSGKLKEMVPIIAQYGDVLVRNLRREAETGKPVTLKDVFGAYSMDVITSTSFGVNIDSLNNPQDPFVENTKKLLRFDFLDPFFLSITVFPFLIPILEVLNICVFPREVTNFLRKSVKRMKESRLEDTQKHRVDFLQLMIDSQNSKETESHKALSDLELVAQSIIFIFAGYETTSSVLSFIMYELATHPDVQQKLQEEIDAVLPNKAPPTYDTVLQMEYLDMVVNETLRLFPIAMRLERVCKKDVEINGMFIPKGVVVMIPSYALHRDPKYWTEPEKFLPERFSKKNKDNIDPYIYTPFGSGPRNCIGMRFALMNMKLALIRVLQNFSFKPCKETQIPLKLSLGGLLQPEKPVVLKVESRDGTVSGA
How it was run: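 Activators are scored by enhanced luminescence from CYP3A4 conversion of luciferin-PPXE (25uM, equal to KM) to luciferin, after 60 min at RT with an NADPH-regenerating system.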

[9] = target: Cytochrome P450 2C19 (Homo sapiens) (UniProt P33261); experiment: qHTS Assay for Inhibitors and Substrates of Cytochrome P450 2C19 (AID 899; active means well fitted curve in the direction sought with a large enough effect; an effect the other way counts as inactive or inconclusive; further: nearly all actives have a fitted effect of over 60% in size; further: potency means the concentration at half of the fitted maximal effect); details: recombinant CYP2C19, luciferin-H EGE luminescence; series mostly up to 57.1 µM
Cytochrome P450 2C19 (Homo sapiens), sequence (P33261 whole entry, looked up): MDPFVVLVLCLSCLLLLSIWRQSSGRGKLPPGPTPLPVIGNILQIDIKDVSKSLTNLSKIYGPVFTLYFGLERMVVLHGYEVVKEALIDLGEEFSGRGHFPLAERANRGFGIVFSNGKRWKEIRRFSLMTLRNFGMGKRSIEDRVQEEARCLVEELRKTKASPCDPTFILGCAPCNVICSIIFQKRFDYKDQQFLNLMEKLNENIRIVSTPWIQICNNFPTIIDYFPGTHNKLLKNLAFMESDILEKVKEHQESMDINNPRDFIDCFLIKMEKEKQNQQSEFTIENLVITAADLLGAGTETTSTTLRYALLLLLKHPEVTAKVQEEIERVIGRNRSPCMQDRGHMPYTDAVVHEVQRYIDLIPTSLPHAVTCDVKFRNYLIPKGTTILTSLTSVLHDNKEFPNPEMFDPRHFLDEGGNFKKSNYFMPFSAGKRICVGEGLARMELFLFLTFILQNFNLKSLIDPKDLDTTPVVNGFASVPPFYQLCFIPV
How it was run: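 5nM enzyme + 10uM Luciferin-H EGE (=KM), 50mM KPO4; cpd pin-transferred, 10 min 37C; NADPH regen, 60 min 37C; stopped w/ luciferin detection reagent, 20 min; luminescence. Normalized to 57uM ketoconazole (AC100).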

[10] = qHTS Assay for Lipid Storage Modulators (AID 1519); details: Drosophila S3 cells, BODIPY lipid droplet/cell ratio, laser cytometry, cells loaded with oleic acid; for activity change, negative = inhibition: at 57.5 µM (top of the series)
How it was run: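 Cells seeded at 5,000 per well were treated with compounds over a concentration series and loaded with oleic acid (400 uM, as added). Lipid droplet fluorescence (488 nm excitation, 500-530 nm channel) was read by laser-scanning cytometry and normalized to 20 uM Triacsin C.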

[11] = Primary qHTS for small molecule stabilizers of the endoplasmic reticulum resident proteome: Secreted ER Calcium Modulated Protein (SERCaMP) assay (AID 1508630; active means well fitted curve in the direction sought with a large enough effect; an effect the other way counts as inactive or inconclusive; further: on the % scale 0 is the no-effect control and ±100 the full control effect); details: SH-SY5Y GLuc-SERCaMP (Gaussia luciferase released on ER calcium loss) secretion, thapsigargin, luminescence; series mostly up to 38.4 µM
How it was run: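 The SH-SY5Y reporter protocol was run at 3 concentrations up to 38.3 uM (primary) or 11 concentrations (follow-up): 16 h compound, 100 nM thapsigargin for 4 h, then extracellular luciferase luminescence.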

[12] = target: Cytochrome P450 2D6 (Homo sapiens) (UniProt P10635); experiment: qHTS Assay for Inhibitors and Substrates of Cytochrome P450 2D6 (AID 891; active means well fitted curve in the direction sought with a large enough effect; an effect the other way counts as inactive or inconclusive; further: potency means the concentration at half of the fitted maximal effect; nearly all actives have a fitted effect of over 60% in size); details: recombinant CYP2D6, luciferin-ME EGE luminescence; series mostly up to 57.1 µM
Cytochrome P450 2D6 (Homo sapiens), sequence (P10635 whole entry, looked up): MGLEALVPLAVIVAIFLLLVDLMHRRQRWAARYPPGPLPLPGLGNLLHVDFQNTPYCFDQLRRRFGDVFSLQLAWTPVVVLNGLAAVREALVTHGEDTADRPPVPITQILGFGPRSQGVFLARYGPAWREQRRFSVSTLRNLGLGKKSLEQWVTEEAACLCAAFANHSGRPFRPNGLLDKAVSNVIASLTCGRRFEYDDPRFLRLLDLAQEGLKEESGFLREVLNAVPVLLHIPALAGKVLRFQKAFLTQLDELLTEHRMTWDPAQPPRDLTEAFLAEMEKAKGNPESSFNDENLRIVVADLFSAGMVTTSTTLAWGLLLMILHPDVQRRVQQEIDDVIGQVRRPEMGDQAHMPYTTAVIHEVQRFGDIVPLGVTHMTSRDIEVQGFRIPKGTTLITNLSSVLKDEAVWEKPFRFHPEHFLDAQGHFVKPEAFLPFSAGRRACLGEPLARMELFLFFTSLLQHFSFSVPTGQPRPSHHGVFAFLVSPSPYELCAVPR
How it was run: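 Luminescent read-out of luciferin formed by 5 nM human CYP2D6 demethylating 30 uM Luciferin-ME EGE (Km level) over 60 min at room temperature after NADPH regeneration addition. Data normalized to full inhibition by 1.43 uM quinidine.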

[13] = target: Glucocorticoid receptor (Homo sapiens) (UniProt P04150); experiment: GR-GFP Redistribution (AID 450;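 active means compounds whose dose series gives a full or clear partial fitted curve of increased nuclear translocation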; further: potency means the concentration at half of the fitted maximal effect); details: U2OS GR-GFP nuclear translocation, laser cytometry, 2 h
[14] = target: Cytochrome P450 3A4 (Homo sapiens) (UniProt P08684); experiment: qHTS Assay for Inhibitors and Substrates of Cytochrome P450 3A4 (AID 884; active means well fitted curve in the direction sought with a large enough effect; an effect the other way counts as inactive or inconclusive; further: potency means the concentration at half of the fitted maximal effect; nearly all actives have a fitted effect of over 50% in size); details: recombinant CYP3A4, Luciferin-PPXE luminescence; series mostly up to 57.1 µM
How it was run: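 Luminescent readout of luciferin produced by CYP3A4 (20 nM) dealkylation of Luciferin-PPXE, 25 uM (its KM). NADPH-driven reaction ran 60 min at RT after 10 min compound preincubation; data scaled to 57 uM ketoconazole as 100% inhibition.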

[15] = Confirmation and Secondary Assay for Modulators of Hemoglobin Beta Chain Splicing at IVS2 654 locus (AID 910; active means well fitted curve in the direction sought with a large enough effect; an effect the other way counts as inactive or inconclusive;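 further: HeLa cells stably carrying EGFP split by mutant beta-globin IVS2-654 intron; per-well total GFP intensity by laser scanning cytometry after 2-day treatment; % of control where 0% means no effect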); details: HeLa EGFP-654 splicing reporter, GFP fluorescence, 48 h; series mostly up to 38.3 µM
How it was run: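 Readout: per-well total peak green fluorescence (488 nm ex, 500–520 nm em) from objects 5–250 µm, reflecting correct splicing of an EGFP-654 reporter. Compounds were applied for 2 days at 37 °C to overnight-plated HeLa EGFP-654 cells; controls were DMSO and 500 nM IVS2-654 PNA.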

[16] = Confirmation and Secondary Assay for Modulators of Hemoglobin Beta Chain Splicing at IVS2 705 locus (AID 930; active means well fitted curve in the direction sought with a large enough effect; an effect the other way counts as inactive or inconclusive;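 further: HeLa cells stably expressing the EGFP-705 splicing reporter; GFP fluorescence per well restored by corrected splicing of the IVS2-705 intron in EGFP; % of control where 0% means no effect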); details: HeLa EGFP-705 splicing reporter, GFP fluorescence, 48 h; series mostly up to 38.3 µM
How it was run: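 Splice-correction reporter: EGFP cDNA split by beta-globin intron 2 bearing the 705 mutation, stably in HeLa. Compound incubation 2 days, 37C; fluorescent objects 5-250 µm summed per well.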

[17] = target: Ubiquitin carboxyl-terminal hydrolase 1 (Homo sapiens) (UniProt O94782); experiment: Inhibitors of USP1/UAF1: Pilot qHTS (AID 504865; active means well fitted curve in the direction sought with a large enough effect; an effect the other way counts as inactive or inconclusive;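 further: rhodamine fluorescence freed from ubiquitin-rhodamine substrate followed over time; top concentration of the series differs between compounds; on the % scale 0 is the no-effect control and ±100 the full control effect; nearly all actives have a fitted effect of over 35% in size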); details: purified USP1/UAF1, Ub-rhodamine cleavage fluorescence; series mostly up to 54.9 µM
Ubiquitin carboxyl-terminal hydrolase 1 (Homo sapiens), sequence (O94782 whole entry, looked up): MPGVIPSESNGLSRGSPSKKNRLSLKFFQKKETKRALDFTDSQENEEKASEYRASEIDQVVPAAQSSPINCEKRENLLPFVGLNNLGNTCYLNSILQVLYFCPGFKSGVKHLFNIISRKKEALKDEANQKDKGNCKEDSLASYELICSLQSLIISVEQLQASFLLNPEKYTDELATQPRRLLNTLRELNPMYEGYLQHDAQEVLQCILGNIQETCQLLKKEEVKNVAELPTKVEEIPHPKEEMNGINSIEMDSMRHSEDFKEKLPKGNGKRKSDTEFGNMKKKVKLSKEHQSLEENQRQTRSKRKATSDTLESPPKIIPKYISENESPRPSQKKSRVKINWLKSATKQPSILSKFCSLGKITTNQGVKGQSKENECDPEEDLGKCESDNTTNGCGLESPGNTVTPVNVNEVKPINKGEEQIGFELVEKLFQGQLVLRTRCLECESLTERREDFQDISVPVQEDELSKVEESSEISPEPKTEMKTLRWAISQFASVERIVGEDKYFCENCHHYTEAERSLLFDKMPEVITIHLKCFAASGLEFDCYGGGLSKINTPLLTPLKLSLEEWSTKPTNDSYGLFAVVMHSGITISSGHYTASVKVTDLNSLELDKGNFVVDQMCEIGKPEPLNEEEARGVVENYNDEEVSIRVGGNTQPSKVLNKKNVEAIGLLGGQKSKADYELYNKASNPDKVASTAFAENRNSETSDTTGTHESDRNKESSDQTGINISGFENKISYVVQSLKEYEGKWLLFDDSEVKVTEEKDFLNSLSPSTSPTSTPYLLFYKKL
How it was run: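 USP1/UAF1 complex at 1 nM preincubated 15 min at room temperature with compound, then Ub-Rho substrate added at 150 nM final. Fluorescence (480/540 nm) read kinetically in 50 mM HEPES pH 7.8, 0.5 mM EDTA, 1 mM TCEP, 0.1 mg/ml BSA, 0.01% Tween-20.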

[18] = qHTS Assay for Identification of Small Molecule Agonists for Hypoxia Response Element Signaling Pathway (AID 914; active means well fitted activation curve with a large enough effect in the signal ratio, with a control signal flat, not every such curve was filed as active; the % refers to the signal ratio; further: potency means the concentration at half of the fitted maximal effect; on activation: % of control where 0% means no effect); details: ME-180 (cervical carcinoma) HRE-bla reporter, beta-lactamase ratio, CoCl2, 17 h; activation: stronger effect = higher value
How it was run: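 Cells were plated overnight, pin-dosed with compound in a titration series, co-stimulated with EC50 CoCl2 and incubated 17 hours at 37 degrees Celsius. CCF4 substrate was then loaded, and AC50 values came from the 460nm/530nm ratio.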

[19] = target: Cytochrome P450 2C9 (Homo sapiens) (UniProt P11712); experiment: qHTS Assay for Inhibitors and Substrates of Cytochrome P450 2C9 (AID 883; active means well fitted curve in the direction sought with a large enough effect; an effect the other way counts as inactive or inconclusive; further: potency means the concentration at half of the fitted maximal effect; nearly all actives have a fitted effect of over 60% in size); details: recombinant CYP2C9, luciferin-H luminescence, 60 min; series mostly up to 57.1 µM
How it was run: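 Inhibition of CYP2C9 is scored as loss of luminescence, with 57uM sulphaphenazole defining 100% inhibition. Substrate Luciferin-H is used at 100uM, equal to its KM; enzyme at 10nM in 25mM KPO4, 60 min at 37C with NADPH regeneration.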

[20] = measured here: cell count channel max response
[21] = measured here: lipid channel max response

Lysosomal acid glucosylceramidase (Homo sapiens), sequence (P04062 whole entry, looked up): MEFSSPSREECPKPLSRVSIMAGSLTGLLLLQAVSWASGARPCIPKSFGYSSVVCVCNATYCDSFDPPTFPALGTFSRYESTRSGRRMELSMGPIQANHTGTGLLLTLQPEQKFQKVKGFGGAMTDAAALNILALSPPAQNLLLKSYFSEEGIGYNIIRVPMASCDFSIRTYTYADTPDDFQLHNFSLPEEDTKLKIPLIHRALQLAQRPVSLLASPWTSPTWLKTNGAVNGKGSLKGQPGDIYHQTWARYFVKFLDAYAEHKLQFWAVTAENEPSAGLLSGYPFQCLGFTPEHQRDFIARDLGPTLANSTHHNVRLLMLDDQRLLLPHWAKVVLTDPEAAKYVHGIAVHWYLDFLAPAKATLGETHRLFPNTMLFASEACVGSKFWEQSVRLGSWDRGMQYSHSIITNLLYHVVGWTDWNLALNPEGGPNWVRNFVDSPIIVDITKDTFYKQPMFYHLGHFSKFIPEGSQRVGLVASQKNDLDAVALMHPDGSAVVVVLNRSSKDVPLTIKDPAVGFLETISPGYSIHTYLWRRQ

O=C(Nc1ccccc1)N1CC[C@@]2(CCCN(C(=O)c3cc(C(F)(F)F)cc(C(F)(F)F)c3)C2)C1
-0.407%: max response [10, 20]
active: Potency [3] 25.1 µM
inactive: Potency [1] > 11.4 µM | activity change, negative = inhibition [2] -5.62% | activity, negative = inhibition [4] -6.2% | Potency [5] > 46 µM | Potency [6] | Potency [7] | Potency [8] | Potency [9] | activity change, negative = inhibition [10] 4.15% | outcome [11]
6.94%: max response [10, 21]

Cn1cccc1C(=O)N1CCC2(CCN(Cc3ccccc3)CC2)CC1
16.4%: max response [10, 20]
inactive: Potency [1] > 11.4 µM | activity change, negative = inhibition [2] -1.12% | Potency [3] | activity, negative = inhibition [4] 4.92% | Potency [5] > 46 µM | Potency [6] | Potency [7] | activity change, negative = inhibition [10] 4.86% | outcome [11]
active: Potency [12] 7.94 µM
22.8%: max response [10, 21]

CS(=O)(=O)Nc1cccc(-c2nc(NCc3cccs3)c3ccccc3n2)c1
inactive: Potency [1] > 2.29 µM | activity change, negative = inhibition [2] -19.7% | Potency [13] > 46 µM | Potency [5] > 46 µM | Potency [6] | Potency [8] | Potency [15] | outcome [16] | activity change, negative = inhibition [10] 6.98% | Potency [17] | outcome [11]
-9.8%: max response [10, 20]
active: Potency [3] 1 µM | Potency [14] 3.16 µM
-2.81%: max response [10, 21]

O=C(c1cccc(F)c1)N1CCC2(CCN(Cc3ccccc3)CC2)CC1
6.47%: max response [10, 20]
inactive: Potency [1] > 11.4 µM | activity change, negative = inhibition [2] -3.73% | Potency [3] | activity, negative = inhibition [4] 0.711% | Potency [5] > 46 µM | Potency [6] | Potency [7] | activity change, negative = inhibition [10] 2.97% | outcome [11]
active: Potency [12] 7.94 µM
15.1%: max response [10, 21]

COCC(=O)N1CCC2(CCCN(c3ncccn3)C2)CC1
inactive: Potency [1] > 11.4 µM | activity change, negative = inhibition [2] -5.71% | Potency [3] | activity, negative = inhibition [4] -7.69% | Potency [5] > 46 µM | Potency [6] | Potency [7] | activation [18] 11.9% | activity change, negative = inhibition [10] 7.95% | outcome [11]
9.8%: max response [10, 20]
21.8%: max response [10, 21]

O=C(Oc1ccccc1)N1CCC2(CC1)CN(c1ccncc1)C2
0.26%: max response [10, 20]
active: Potency [19] 3.16 µM | Potency [9] 7.94 µM
inactive: Potency [1] > 11.4 µM | activity change, negative = inhibition [2] -1.8% | Potency [3] | activity, negative = inhibition [4] -4.7% | Potency [5] > 46 µM | Potency [7] | Potency [8] | activity change, negative = inhibition [10] 1.74% | outcome [11]
4.81%: max response [10, 21]

CN(C)c1ncc2nc(-c3ccc(F)cc3)c(=O)n(C3CC3)c2n1
inactive: Potency [1] > 11.4 µM | activity change, negative = inhibition [2] 18.2% | Potency [13] > 9.22 µM | Potency [5] > 46 µM | Potency [6] | activity change, negative = inhibition [10] 2.01% | outcome [11]
active: Potency [3] 1.58 µM | Potency [7] 2 µM | Potency [18] 2.51 µM
10.2%: max response [10, 20]
13.7%: max response [10, 21]
